Assay results: PubChem BioAssay
Activity calls are given as the source filed them. Unless noted, how the calls were made is not given here.

How the values were obtained:
[1] = tested on: Wnt5a (protein binding on small-molecule microarray); test: Wnt5a binders on small-molecule microarray, primary screen, biophysical, 635/667 nm fluorescence (AID 1142); conditions: 635 nm fluorescence, higher = more signal;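 further: fluorescence read at 667 nm with signal to noise per printed feature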
[2] = cell viability in Huh7 cells, primary screen, cytotoxicity control for HCV replication inhibitor project, CellTiter-Glo luminescence, basal, 48 h (AID 1143); conditions: Huh7 HCV replicon, higher = more signal, called active from +8 up or from −8 down;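 further: Huh7 hepatoma cells carrying a hepatitis C replication reporter with no stimulus; test concentration not given here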
[3] = P. aeruginosa biofilm formation inhibitors, primary screen, PAO1 strain, BacTiter-Glo luminescence, LB-PBS (AID 1144); conditions: 12 h, higher = more signal
[4] = CREB reporter modulators without forskolin, primary screen, cell-based, PC12, CRE-LacZ reporter, unstimulated (AID 1145); conditions: no forskolin, luminescence, 4.5 h, higher = more signal, called active from +8 up or from −8 down
[5] = CREB reporter modulators under forskolin, primary screen, cell-based, PC12, CRE-LacZ reporter, forskolin-stimulated (AID 1146); conditions: luminescence, 4.5 h, higher = more signal, called active from +8 up or from −8 down;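 further: PC12 cells with 6xCRE LacZ reporter stimulated by forskolin 10 µM; beta-galactosidase reporter signal reflecting CREB driven transcription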
[6] = target: Streptavidin (Streptomyces avidinii) (UniProt P22629); test: streptavidin binders on small-molecule microarray, primary screen, artefact control for SMM compound annotation, biophysical, 635/667 nm fluorescence (AID 1147); conditions: streptavidin binding, higher = more signal;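 further: signal reflects streptavidin binding to arrayed compounds as a control protein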
Sequence of Streptavidin (Streptomyces avidinii) (P22629 whole entry, looked up): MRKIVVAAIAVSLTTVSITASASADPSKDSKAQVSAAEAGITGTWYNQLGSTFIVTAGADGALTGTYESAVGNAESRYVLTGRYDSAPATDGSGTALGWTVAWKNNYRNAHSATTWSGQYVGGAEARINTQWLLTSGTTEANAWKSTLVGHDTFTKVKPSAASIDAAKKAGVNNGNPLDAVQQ

[7] = small-molecule binders of probe aInhba, primary screen, biochemical, small-molecule microarray, 635/667 nm fluorescence (AID 1148); conditions: higher = more signal;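 further: score merges 667nm spot fluorescence with signal-to-noise for antibody binding to printed compounds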
Torsin-1A (Homo sapiens) [8] = target: Torsin-1A (Homo sapiens) (UniProt O14656); test: torsin A binders from cell lysate, primary screen, small-molecule microarray, wild-type, 635/667 nm (AID 1149); conditions: COS7 hTOR1A-WT lysate, 635 nm fluorescence, higher = more signal
Sequence of Torsin-1A (Homo sapiens) (O14656 whole entry, looked up): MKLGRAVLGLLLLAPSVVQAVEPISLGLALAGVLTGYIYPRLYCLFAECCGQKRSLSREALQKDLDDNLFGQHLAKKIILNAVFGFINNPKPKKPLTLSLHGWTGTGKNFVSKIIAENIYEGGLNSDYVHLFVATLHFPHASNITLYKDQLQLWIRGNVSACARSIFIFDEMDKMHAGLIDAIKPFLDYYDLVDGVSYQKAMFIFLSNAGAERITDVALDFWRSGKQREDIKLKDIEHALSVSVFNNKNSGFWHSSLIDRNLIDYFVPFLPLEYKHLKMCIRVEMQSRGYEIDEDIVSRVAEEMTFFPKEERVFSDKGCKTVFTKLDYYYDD

Torsin-1A (Homo sapiens) [9] = target: Torsin-1A (Homo sapiens) (UniProt O14656); test: small-molecule binders of mutant TOR1A in lysate, primary screen, cell lysate, small-molecule microarray, COS7 lysate, 635/667 nm fluorescence (AID 1150); conditions: COS7 hTOR1A mutant lysate, 635 nm fluorescence, higher = more signal;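 further: score pools 667 nm emission and signal to noise measuring lysate protein binding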
[10] = tested on: Sonic hedgehog protein (Shh); test: small-molecule binders of Shh protein, primary screen, biochemical, small-molecule microarray, 635/667 nm fluorescence (AID 1151); conditions: small-molecule microarray binding, 635 nm fluorescence; higher = more signal;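 further: Shh protein binding to compounds spotted on small-molecule microarray slides; score combines spot fluorescence intensity with signal-to-noise across triplicate slides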

Row | Compound | composite z-score [1] | z-score [2] | z-score [3] | z-score [4] | z-score [5] | composite z-score [6] | composite z-score [7] | composite z-score (Torsin-1A (Homo sapiens) [8]) | composite z-score (Torsin-1A (Homo sapiens) [9]) | composite z-score [10]
1 | C=CC[C@@]1(C(=O)N2CCOCC2)N=C(c2ccc(OCCCO)cc2)O[C@@H]1c1ccccc1N=[N+]=[N-] | 0.331 | -4.09 (inactive) | -0.726 (inactive) | -0.333 (inactive) | -1.34 (inactive) | 1.73 | 0.2 | 0.41 | 0.386 | 0.0055
2 | CCOC(=O)C[C@H]1[C@H](OC(=O)Cc2ccc3c(c2)OCO3)[C@@H](NC(=O)c2ccc(-c3ccccc3)cc2)c2cc(OCCCO)ccc2N1C(=O)c1ccccc1 | 0.0105 | -0.299 (inactive) | -1.24 (inactive) | 3.12 (inactive) | -1.27 (inactive) | 0.0534 | 0.0906 | 0.328 | 0.132 | 0.358
3 | COc1ccc(C#Cc2ccc3c(c2)[C@]2(C(=O)N3)[C@H](C(=O)NC[C@H](O)c3ccccc3)[C@H]3C(=O)O[C@H](c4ccccc4)[C@H](c4ccccc4)N3[C@@H]2c2ccccc2OCCO)cc1 | 0.0762 | -5.79 (inactive) | -0.494 (inactive) | -0.463 (inactive) | -0.336 (inactive) | 0.924 | 0.421 | 0.123 | 0.535 | 1.68
4 | C=C[C@H](C)[C@@H](O)c1ccc(O)c2ccccc12 | -0.302 | -0.276 (inactive) | -0.501 (inactive) | -0.869 (inactive) | 1.63 (inactive) | -0.785 | -0.0471 | -0.378 | -0.0127 | 1.38
5 | COCC1=C2[C@@H](CCc3ccccc3)OB(O)C[C@@H]2[C@@H]2C(=O)N(Cc3ccccc3)C(=O)[C@@H]2C1 | 0.278 | 0.0597 (inactive) | 1.07 (inactive) | 0.663 (inactive) | -0.0777 (inactive) | 0.0569 | -0.152 | -0.427 | 0.0316 | 0.333
6 | [N-]=[N+]=NCc1ccccc1[C@@H]1OC(c2ccc(OCCCO)cc2)=N[C@]1(Cc1ccccc1N=[N+]=[N-])C(=O)NCc1ccccc1 | 0.378 | -3 (inactive) | -0.433 (inactive) | -0.193 (inactive) | -1.02 (inactive) | 0.942 | -0.0006 | 0.819 | 0.191 | 1.51
7 | O=C/C=C/c1ccc(Cl)cc1 | 0.268 | -2.45 (inactive) | -0.421 (inactive) | -0.258 (inactive) | 0.716 (inactive) | -0.359 | -0.179 | -1.01 | -0.786 | -0.823
8 | COC(=O)[C@@]1(Cc2ccc(OC)cc2)[C@H]2c3cc(C(=O)N4CCCC4)n(Cc4ccccn4)c3C[C@H]2CN1C(=O)c1ccccc1 | 0.782 | -1.47 (inactive) | 0.621 (inactive) | 0.201 (inactive) | 1.03 (inactive) | 0.523 | 1.1 | -0.367 | 1.05 | -0.622
9 | CCOC(=O)C1=CCC(C(C)(C)C)N(S(=O)(=O)c2ccc(C)cc2)C1 (stereo not given) | 0.858 | -4.52 (inactive) | 1.19 (inactive) | 0.883 (inactive) | 0.639 (inactive) | 1.6 | -0.0933 | 0.881 | 1.67 | 0.722
10 | Cc1ccc(S[C@]2(C(=O)NCC(C)C)CC(=O)N(Cc3ccccc3Cl)[C@@H]2c2ccc(CO)cc2)cc1 | -0.343 | 0.554 (inactive) | 1.15 (inactive) | 0.118 (inactive) | -0.227 (inactive) | -1.67 | -0.331 | -0.326 | 0.961 | -1.18
11 | CC(=O)NCCCC[C@@H]1NC(=O)[C@@H]2C[C@H](C(=O)NCCCCCCNC(=O)CS)[C@H](c3ccc(O)cc3)N2C1=O | -0.126 | 0.448 (inactive) | -0.388 (inactive) | -0.268 (inactive) | -0.277 (inactive) | 0.453 | -0.0944 | 0.957 | 0.936 | 0.377
12 | Cc1ccc([C@H]2C(C(=O)O)=C[C@@H](C)N2S(=O)(=O)c2ccc(C)cc2)cc1 | -0.144 | -0.501 (inactive) | 0.759 (inactive) | -0.126 (inactive) | 1.32 (inactive) | 0.642 | -0.0509 | -0.948 | -0.465 | -0.945
13 | C=CCNC(=O)[C@H]1[C@@H]2C(=O)O[C@@H](c3ccccc3)[C@@H](c3ccccc3)N2[C@@H](c2ccc(O)cc2)[C@]12C(=O)N(C(=O)OCCOC)c1ccc(C#CCCO)cc12 | 0.317 | -0.185 (inactive) | -0.176 (inactive) | -0.141 (inactive) | 0.567 (inactive) | -0.0841 | -0.0954 | 0.846 | 0.432 | 1.08
14 | CC(C)N1C(=O)[C@@]2(c3ccc([N+](=O)[O-])cc3)CC(=O)N(CC34CC5CC(CC(C5)C3)C4)[C@@H]2c2ccc(CO)cc21 | -0.61 | -0.36 (inactive) | -0.292 (inactive) | 0.452 (inactive) | -0.41 (inactive) | -0.842 | 0.195 | -1.81 | -0.858 | 0.453
